# Results published in PubChem BioAssay AID2501 (Southern Research Specialized Biocontainment Screening …, 2010).
# The whole screen tested about 2,200 compounds, of which about 1,200 (55%) were called active. The set was probably picked from earlier hits. Some of the results follow. Unmarked numbers belong to inactive results. The limit is not given here; nearly all actives have IC50 up to about 92 µM.
# Test: counter assay for TAg ATPase ADP read-out – biochemical, ADP-Hunter, fluorescence, counter-screen (AID 2501);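 also: purified T antigen ATPase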;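 as to inhibition: 0% = enzyme with vehicle and 100% = reference inhibitor wells; higher means more inhibition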
# Conditions: series mostly up to 100 µM; inhibition: at the top concentration
Compound,IC50,inhibition
O=C(O)CC(C(=O)O)N1C(=O)/C(=C/C=C/c2ccco2)SC1=S (centres undefined),–,-2.02%
COc1cc(/C=C(\C#N)c2nc3ccccc3n2C)cc(OC)c1O,6.31 µM (active),–
COc1ccc(N2CCC(CNC(=S)Nc3c(C)cccc3C)C2)cc1 (centres undefined),7.45 µM (active),–
O=C1CC(c2ccc(O)c(O)c2)Oc2cc(O)cc(O)c21 (centres undefined),4.23 µM (active),–
CC(C(=O)Nc1ccc(C(=O)O)c(O)c1)N1C(=O)/C(=C\c2ccco2)SC1=S (centres undefined),–,21%
Cc1nnc(N/N=C/c2c(O)n(-c3cccc(C(F)(F)F)c3)c(=O)c3ccccc23)[nH]c1=O,8.07 µM (active),–
COC(=O)C1=C(O)/C(=C/c2cccc(OC)c2O)N=C1C,6.57 µM (active),–
CCOC(=O)C1=C(O)/C(=C/c2cccc(OC)c2O)N=C1C,7.3 µM (active),–
CN1CC(C(=O)O)Cc2c1ccc1ccccc21 (centres undefined),8.64 µM (active),–
CN(C)c1ccc(NC(=O)c2cccc(N3C(=O)CCC3=O)c2)cc1,6.4 µM (active),–
Oc1ccc(-c2nc(=S)[nH][nH]2)cc1,2.49 µM (active),–
CC(=O)c1cc2c(O)c(O)ccc2o1,7.04 µM (active),–
CCN(CC)c1ccc(NC(=O)c2cccc(C)c2OC)c(C)c1,14.9 µM (active),–
Cc1cc(C)c2nc(-c3ccco3)cc(C(=O)O)c2c1,–,-31.8%
CC(C)C(C(=O)O)N1C(=O)/C(=C/C=C/c2ccco2)SC1=S (centres undefined),–,-26.3%
CNS(=O)(=O)c1cc(NC(=O)CCCNC(=O)c2ccc(Cl)cc2)ccc1C,–,7.77% [at 50 µM]
O=C(O)c1ccccc1NS(=O)(=O)c1cccc(-n2sc3ccccc3c2=O)c1,9.24 µM (active),–
CC(C)OCCCNC1=C(Cl)C(=O)c2ccccc2C1=O,–,-6.77%
O=C(O)C1OC(Oc2c(-c3ccc(O)c(O)c3)oc3cc(O)cc(O)c3c2=O)C(O)C(O)C1O (centres undefined),8.72 µM (active),–
NC(=O)Nc1ccc(Nc2ccccc2)cc1,4.72 µM (active),–
CC(/C=C/c1ccc(O)cc1)=N/O,3.08 µM (active),–
NNC(=O)C(=O)Nc1ccc(O)cc1,5.13 µM (active),–
O=S(=O)(Nc1c(O)ccc2ccccc12)c1ccccc1,–,20.4%
CCN(CC)c1ccc(NC(=S)NC(=O)C2CCC2)cc1,7.07 µM (active),–
NC(=O)c1ccsc1NC(=O)C1CCN(S(=O)(=O)c2cccs2)CC1,–,2.13%

Compound,IC50,inhibition
Cc1cc2c(Nc3ccc(O)cc3)ncnc2s1,3.61 µM (active),–
CCOC(=O)CN(C(=O)CSc1nnc2c(n1)[nH]c1ccccc12)c1ccccc1,–,-20.1%
COc1cc(CNc2ccc(N3CCOCC3)cc2)ccc1OCC(=O)NC(C)(C)C,4.7 µM (active),–
CCCc1nc2ccccc2c(=O)n1/N=C/c1ccc(O)c(O)c1,10.5 µM (active),–
O=C1/C(=C\c2ccc(O)c(O)c2)N=C2CCCCCN12,4.83 µM (active),–
O=C(COC(=O)C1CC1)c1c[nH]c2ccccc12,–,-3.45%
Cc1ccc(/C=N/n2c(-c3ccco3)n[nH]c2=S)cc1,16.5 µM (active),–
COc1cc(/C(C)=N/NC(=O)Cc2c(C)[nH][nH]c2=O)ccc1O,3.72 µM (active),–
CCOC(=O)C1(Cc2ccc(Cl)cc2)CCN(C(=O)CCc2ccncc2)CC1,–,-4.52%
CC(C)(C)CC(=O)NC(=S)Nc1ccccc1[N+](=O)[O-],–,-5.63%
Cc1cc(C)nc(NC(=O)c2ccc(Cl)cc2)n1,–,-13.1%
CCOC(=O)C1=C(O)/C(=C\c2ccc(O)c(OCC)c2)N=C1C,9.47 µM (active),–
COc1cc(C(=O)N/N=C(\C)Cn2nc([N+](=O)[O-])cc2C)ccc1O,16.1 µM (active),–
CO[C@@H]1O[C@@H]2COC(c3ccccc3)O[C@@H]2[C@@H](OC)[C@@H]1O (some centres undefined),–,-34.3%
O=C(CN1C(=O)/C(=C/c2ccco2)SC1=S)NC1CCS(=O)(=O)C1 (centres undefined),35.1 µM (active),–
CN1/C(=C\C=N\NC(=O)c2ccc(O)cc2)C(C)(C)c2ccccc21,8.51 µM (active),–
COc1cc(/C=N/n2c(-c3n[nH]c4c3CCC4)n[nH]c2=S)cc(OC)c1O,8.78 µM (active),–
CN(C)c1ccc(Nc2nc(N)c([N+](=O)[O-])c(N3CCOCC3)n2)cc1,4.28 µM (active),–
N#C/C(=C\c1ccc(O)c(O)c1)C(=O)c1ccc(O)c(O)c1,3.24 µM (active),–
O=Nc1ccc(NOC(=O)c2ccccc2Br)cc1,22.1 µM (active),–
Cc1cccc(-c2nn(-c3ccccc3)cc2C(=O)Nc2cccc(S(=O)(=O)NC3=NCCC3)c2)c1,–,10.6%
COc1cc(/C=N/N=C2/C(=O)Nc3ccccc32)cc(OC)c1O,5.67 µM (active),–
O=C1C=C(Nc2ccc(O)cc2)CC(c2ccco2)C1 (centres undefined),3.1 µM (active),–
COc1cc(/C=N/Nc2nc(N3CCCC3)nc(N3CCCC3)n2)ccc1O,6.61 µM (active),–
CC1=C(C)CS(=O)N(S(=O)(=O)c2ccccc2)C1 (centres undefined),–,0.26%

Compound,IC50,inhibition
COc1cccc(-n2c(=O)c3ccccc3n3c(=S)[nH]nc23)c1,16.1 µM (active),–
O=C(NCc1ccc(F)cc1)C(=O)NCC1OCCN1S(=O)(=O)c1cccs1 (centres undefined),–,-39.5%
COc1cccc(C=Nc2ccc(N3CCOCC3)cc2)c1O,5.29 µM (active),–
CS(=O)(=O)c1ccc(N)c(SSc2cc(S(C)(=O)=O)ccc2N)c1,–,23.8%
CCOC(=O)C1CCN(c2nc(N)c3c(N)nc(SCC(=O)O)cc3c2C#N)CC1,–,17.8%
Cc1occc1-c1nnc(SCC(=O)Nc2ccc(F)cc2)n1Cc1ccccc1,–,20.8%
CC(=O)CC1OC(=O)C(Br)=C1NCc1ccccc1 (centres undefined),–,6.4%
CN(C)c1oc(-c2ccccc2[N+](=O)[O-])nc1C#N,–,-16.3%
Cc1ccc(S(=O)(=O)CCSC(=N)N)cc1,–,-0.73%
O=C(c1cccc(-c2ccc(O)cc2)c1)N1CCOCC1,4.07 µM (active),–
COc1cc2c(cc1OC)-c1cc(Nc3ccc(N(C)C)cc3)nc(=O)n1CC2,1.76 µM (active),–
CCCC(=O)N=c1sc2c(OC)ccc(OC)c2n1C,–,4.9%
COC(=O)c1ccccc1-n1c(C)nc(=O)c(-c2ccccc2)c1C,–,10.8%
COc1ccc(NC2CCCN(C(=O)CCn3cccn3)C2)cc1 (centres undefined),5.33 µM (active),–
CN(C)c1ccc(NC(=O)CCN2CCN(c3ccccn3)CC2)cc1,4.88 µM (active),–
COc1cccc2c1NC(C(=O)O)C1CC=CC21 (centres undefined),–,-9.16%
O=C(Nc1ccc(O)cc1)/C(=C\c1ccncc1)NC(=O)c1ccccc1,10.7 µM (active),–
O=C(Nn1cnnc1)C1Cc2ccccc2CN1S(=O)(=O)c1ccc(F)cc1 (centres undefined),–,-21.5%
CN(C)c1ccc(NS(=O)(=O)c2cc3c4c(c2)CC(=O)N4CCC3)cc1,1.83 µM (active),–
CCOC(=O)C[n+]1c(C)sc2ccc(OC)cc21,–,19.2%
Cc1ccc2oc(=O)c(/C=C(\O)C(C)(C)C)nc2c1,6.56 µM (active),–
COc1cc(/C=N/NC(=O)c2ccncc2)ccc1O,3.56 µM (active),–
Cc1nc2sc(C(c3ccco3)N3CCC(C)CC3)c(O)n2n1 (centres undefined),–,-26.5%
CNC(=S)Nc1ccc(Nc2ccccc2)cc1,4.39 µM (active),–
CN(C)c1ccc(NS(=O)(=O)c2ccc(Cl)cc2)cc1,5.63 µM (active),–

Compound,IC50,inhibition
Oc1ccc(/C=N/N2CCN(c3ccccn3)CC2)cc1,10.4 µM (active),–
COc1ccc(N2CCC(CNC(=O)Nc3cccc(OC)c3)C2)cc1 (centres undefined),3.36 µM (active),–
O=C(CCSc1ccc(Cl)cc1)N1CCN(c2ccc(O)cc2)CC1,7.46 µM (active),–
C#CCOCCOCCOCCNc1nc(N2CCN(C(=O)CCCCCCCCCCNC(=O)[C@H]([C@@H](C)CC)n3cc(CCCCN=C(N)N)nn3)CC2)nc(N2CCN(C(=O)CCCCCCCCCCNC(=O)[C@H](CCCN=C(N)N)n3cc(C[C@@H](C)CC)nn3)CC2)n1,–,11.4%
N#C/C(=C\c1ccc(O)c(O)c1)C(=O)NCCc1ccccc1,5.36 µM (active),–
COc1ccc(N2CSC3=C(C#N)C(c4cccc(OC)c4OC)CC(=O)N3C2)cc1 (centres undefined),5.84 µM (active),–
CN(C)c1ccc(N/C=C/C(=O)C(F)(F)F)cc1,8.86 µM (active),–
O=c1[nH]c2ccccc2n2c(-c3ccccc3)nnc12,–,-46.4%
Cc1ccc2nc(-c3ccccn3)c(NC3CCCC3)n2c1,10.1 µM (active),–
Cc1cccc(N=C2NC(=O)/C(=C/C=C/c3ccco3)S2)c1,–,-17.8%
Cc1ccc(NC(=O)CSc2nc3ccccc3c(=O)n2CCCC(=O)NCCCN2CCOCC2)cc1C,–,6.18%
CC(C(=O)Nc1ccccc1Cl)N(c1ccccc1)S(C)(=O)=O (centres undefined),–,15.5%
COc1cc(/C=N/N(C)c2ccccc2)ccc1O,8.84 µM (active),–
O=c1cc(-c2ccc(O)c(O)c2)oc2cc(O)c(C3OC(CO)C(O)C(O)C3O)c(O)c12 (centres undefined),5.59 µM (active),–
COc1cc(C(=O)Nc2ccc(O)cc2)ccc1OC(C)=O,3.55 µM (active),–
S=c1[nH]nc(COc2ccccc2)n1/N=C/C=C/c1ccco1,–,21.1%
Cc1ccc(-c2nc3ncccn3c2NC2CCCCC2)o1,6.91 µM (active),–
COc1ccccc1-n1cc(CN2CCN(C3CCCCC3)C(CCO)C2)cn1 (centres undefined),–,8.82%
COc1ccc(OC)c(C2CC(=O)N3CN(c4cccc(Cl)c4C)CSC3=C2C#N)c1 (centres undefined),–,16.4%
COc1cc(/C=N/N2C(=O)CSC2=S)cc(Br)c1O,13.3 µM (active),–
O=C(NNC(=O)c1ccccc1-n1cccc1)c1ccc(Cl)cc1Cl,–,-18%
Cc1ccc(S(=O)(=O)/N=C(/Sc2ccccc2C(=O)O)c2ccccc2)cc1,–,-7.39%
O=S(=O)(Nc1ccc2c(c1)nc1n2CCOC1)c1ccccc1,–,-20.6%
O=S(=O)(Nc1ccc(O)cc1)c1cccc2cccnc12,4.75 µM (active),–
